# Source: PubChem BioAssay (EPA / NIEHS)
# Activity calls are given as the source filed them. The calls were made as follows: active = hit-call score of the fitted dose curve at least 0.9, where 1 is the maximum; inactive = score below 0.9.
# Key:
# [1] = ATG_M_61_CIS: Attagene CIS-FACTORIAL HepG2 Assay for M61 Transcription Factor (Internal Marker) (AID 2282937); conditions: HepG2 Attagene CIS-FACTORIAL M61 internal marker reporter; actives raise or lower the signal
# Method in brief: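 HepG2 cells transiently transfected with multiplexed cis-promoter reporter units reporting endogenous transcription factor activity, measured 24 h after dosing. Reporter mRNA quantified by RT-PCR and capillary electrophoresis; bidirectional fit against DMSO baseline.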
# [2] = ATG_M_19_CIS: Attagene CIS-FACTORIAL HepG2 Assay for M19 Transcription Factor (Internal Marker) (AID 2282939); conditions: HepG2 Attagene CIS-FACTORIAL M19 internal marker reporter; actives raise or lower the signal
# Method in brief: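 Transfect HepG2 with MRTU reporter library → dose chemical, 24 h → isolate total RNA, reverse-transcribe with oligo(dT) → PCR, 6-FAM label, HpaI cut (2 h, 37 C) → capillary electrophoresis. Bidirectional fit vs DMSO.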
# [3] = ATG_ERE_CIS: Attagene CIS-FACTORIAL HepG2 Assay for Estrogen Response Element (ERE) (AID 2282940); conditions: HepG2 ERE cis-reporter, Attagene RNA transcript; actives raise or lower the signal
# Method in brief: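 Transient MRTU transfection of human HepG2; cis-element promoters; 24 h dosing; total RNA → RT (oligo dT) → PCR → 6-FAM primer extension → HpaI digest → CE fluorescence. Bidirectional fit, DMSO baseline.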
# [4] = ATG_Ets_CIS: Attagene CIS-FACTORIAL HepG2 Assay for human Erythroblast Transformation Specific (ETS) (AID 2282941); conditions: HepG2 ETS cis-reporter transcription, actives raise or lower the signal
# Method in brief: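 HepG2 cells transiently transfected with cis-promoter reporter transcription units were dosed for 24 h; reporter mRNA was measured by RT-PCR, 6-FAM primer extension, HpaI digestion and capillary electrophoresis, with bidirectional fitting against DMSO baseline.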
# [5] = molecular target: Hepatocyte nuclear factor 3-beta (Homo sapiens) (UniProt Q9Y261); experiment: ATG_FoxA2_CIS: Attagene CIS-FACTORIAL HepG2 Assay for human Forkhead box A2 (FOXA2) (AID 2282942); conditions: HepG2 cis-reporter transcription factor activity, 24 h; actives raise or lower the signal
# Hepatocyte nuclear factor 3-beta (Homo sapiens), sequence (Q9Y261 whole entry, looked up): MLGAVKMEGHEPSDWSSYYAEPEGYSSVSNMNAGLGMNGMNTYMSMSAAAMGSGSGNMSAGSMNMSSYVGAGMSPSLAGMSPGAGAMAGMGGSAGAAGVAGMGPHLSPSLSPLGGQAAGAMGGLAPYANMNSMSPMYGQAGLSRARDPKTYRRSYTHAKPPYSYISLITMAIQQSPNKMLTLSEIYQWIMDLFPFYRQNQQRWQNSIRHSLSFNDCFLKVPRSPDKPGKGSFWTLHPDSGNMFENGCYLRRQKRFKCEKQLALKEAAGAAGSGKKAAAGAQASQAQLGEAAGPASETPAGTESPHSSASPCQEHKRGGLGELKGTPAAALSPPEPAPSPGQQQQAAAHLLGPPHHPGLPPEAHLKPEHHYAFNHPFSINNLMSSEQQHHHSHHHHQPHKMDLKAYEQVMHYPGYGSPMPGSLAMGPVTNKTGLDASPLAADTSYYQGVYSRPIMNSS
# Method in brief: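 HepG2 transiently transfected with a multiplexed cis-promoter reporter library read endogenous FOXA2 activity. After 24 h compound exposure, reporter mRNA was quantified by RT-PCR, HpaI digestion and capillary electrophoresis. Bidirectional fit against DMSO.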
# [6] = ATG_FoxO_CIS: Attagene CIS-FACTORIAL HepG2 Assay for human Forkhead box O (FoxO) (AID 2282943); conditions: HepG2 Attagene cis-reporter, FoxO element, mRNA; actives raise or lower the signal
# Method in brief: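 Human hepatoma HepG2 cells carry transiently introduced reporter transcription units controlled by cis promoter elements. Chemical treatment lasted 24 h, and mRNA signal was compared with DMSO.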
# [7] = ATG_GATA_CIS: Attagene CIS-FACTORIAL HepG2 Assay for human GATA Binding Protein (AID 2282944); conditions: HepG2 GATA cis-element reporter, Attagene multiplex mRNA; actives raise or lower the signal
# Method in brief: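 Transient MRTU transfection, HepG2, 24 h compound exposure. Total RNA → oligo(dT) RT → PCR → 6-FAM primer extension → HpaI cut → CE. Bidirectional fit vs DMSO.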
# [8] = ATG_GLI_CIS: Attagene CIS-FACTORIAL HepG2 Assay for human Zinc Finger Protein GLI1 (AID 2282945); conditions: HepG2, Attagene cis-factorial reporter mRNA, GLI element; actives raise or lower the signal
# Method in brief: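 Bidirectional curve fits relative to DMSO, using reporter mRNA levels from RT-PCR plus capillary electrophoresis. Cells were HepG2 transiently carrying cis-regulated reporter constructs, harvested 24 h after dosing.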
# [9] = ATG_EGR_CIS: Attagene CIS-FACTORIAL HepG2 Assay for human Early Growth Response 1 (EGR1) (AID 2282938); conditions: HepG2 Attagene CIS-FACTORIAL EGR reporter mRNA; actives raise or lower the signal
# Method in brief: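 HepG2 cells transiently transfected with cis-element-driven multiplexed reporter units, dosed for 24 h. EGR1-element reporter mRNA quantified by RT-PCR, 6-FAM labelling, HpaI digestion and capillary electrophoresis; bidirectional fit versus DMSO.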
Compound,outcome [1],outcome [2],outcome [3],outcome [4],outcome [5],outcome [6],outcome [7],outcome [8],outcome [9],AC50 [3],AC50 [4],AC50 [9]
Cc1ccc(N)c([N+](=O)[O-])c1,inactive,inactive,inactive,inactive,inactive,inactive,inactive,inactive,–,–,–,–
CC(=O)OCCC1CCCCC1,inactive,inactive,inactive,inactive,–,inactive,inactive,inactive,inactive,–,–,–
O=C(Nc1ccccc1)c1ccccc1O,inactive,inactive,–,–,inactive,inactive,inactive,inactive,–,63.1 µM (active),100 µM (active),–
CCCCCCOC(=O)C(C)CC (configuration not stated),inactive,inactive,inactive,inactive,inactive,inactive,inactive,inactive,inactive,–,–,–
COCc1c(C(C)C)nc(C(C)C)c(/C=C/[C@@H](O)C[C@@H](O)CC(=O)O)c1-c1ccc(F)cc1,inactive,inactive,inactive,inactive,inactive,inactive,–,inactive,inactive,–,–,–
CCOC(=O)c1ccc(N(C)C)cc1,inactive,inactive,inactive,inactive,inactive,inactive,inactive,–,inactive,–,–,–
NC(=O)NNC(N)=O,inactive,inactive,inactive,inactive,inactive,inactive,inactive,inactive,inactive,–,–,–
CC(=O)[C@H]1[C@H](C#N)C[C@H]2[C@@H]3CC=C4C[C@@H](O)CC[C@]4(C)[C@H]3CC[C@@]21C,inactive,inactive,inactive,inactive,inactive,inactive,inactive,–,inactive,–,–,–
NC(=O)N=NC(N)=O,inactive,inactive,inactive,inactive,inactive,inactive,–,–,–,–,–,–
O=c1cc(-c2ccccc2)oc2ccccc12,inactive,inactive,–,inactive,inactive,inactive,inactive,inactive,–,–,–,82.1 µM (active)
CC(CC=O)c1ccccc1 (configuration not stated),inactive,inactive,–,inactive,–,inactive,–,inactive,inactive,112 µM (active),–,–
Clc1nc2ccccc2s1,inactive,inactive,inactive,inactive,inactive,inactive,inactive,inactive,inactive,–,–,–
C[Si](C)(C)O[Si](O)(O)O,inactive,inactive,inactive,inactive,inactive,inactive,inactive,inactive,inactive,–,–,–
Nc1ccc(-c2ccc(F)cc2)cc1,inactive,inactive,–,inactive,inactive,inactive,inactive,inactive,inactive,18.2 µM (active),–,–
Nc1nc2ccccc2[nH]1,inactive,inactive,–,inactive,inactive,inactive,inactive,–,inactive,77.9 µM (active),–,–
